Sampled rows, rich in hits. Any-hit rate of the full collection: about 12%.
NS1 inh – influenza NS1 inhibition. Potency, µM (titrated, usually from 46.1 µM), for inactives: top-dose activity, positive = more growth. AID 2326. actives 0.4% (n = 270,000); calls by dose curve; note: actives are rising curves; nearly all actives have a fitted effect of over 50% in size
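S. cerevisiae expressing influenza A NS1, grown in glucose, washed, then diluted 1:100 into pH 6.0 -URA galactose medium with 23 nl compound. Growth recovery read as OD600; NS1-free strain serves as control.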
SARS PLpro yeast – blocks SARS-CoV papain-like protease in a yeast assay. S. cerevisiae expressing SARS-CoV PLpro, growth rescue. Potency, µM (top dose mostly 32.9 µM), for inactives: top-dose activity, positive = growth rescue, hits mostly activators. actives 0.19% (n = 330,000); calls by dose curve; note: 0% is about no effect; nearly all actives have a fitted effect of over 55% in size
Pf growth 48h – inhibits P. falciparum growth in the first generation, 48 h | P. falciparum luciferase growth in erythrocytes, 48 h | Potency, µM (series often up to 28.7 µM), inactives show at the top dose activity change, negative = inhibition, usual class: inhibitors | AID 504832 | actives 5.9% (n = 310,000); note: % is set by controls: 0 for no effect and ±100 for the full control effect
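Cell-based growth assay: transgenic P. falciparum expressing firefly luciferase, cultured in red cells within RPMI 1640 containing 0.5% w/v Albumax, 24 mM bicarbonate and gentamycin. A drop in luciferase activity indicates inhibition.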
Pf growth 96h – P. falciparum growth inhibition at 96 hours; P. falciparum luciferase reporter growth, 96 h; Potency, µM (top dose mostly 28.7 µM), for inactives: top-dose activity change, negative = inhibition, usual class: inhibitors; actives 6.9% (n = 320,000); note: % is set by controls: 0 for no effect and ±100 for the full control effect
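Infected RBCs, 2% Hct / 0.05% parasitemia final; luciferase-reporter P. falciparum; cpd 96 h, 37 C, 5% CO2; luciferase detection reagent; luminescence.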
AMA1-RON2 inh – inhibitors of Plasmodium falciparum AMA1-RON2 interaction; actives 0.2% (n = 360,000); Potency, µM (series often up to 58.2 µM), inactives show at the top dose activity change, negative = inhibition, usual class: inhibitors; AlphaScreen AMA1-biotinylated RON2 peptide binding;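 note: 0% = vehicle wells and -100% = peptide control; nearly all actives have a fitted effect of over 45% in size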
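AMA1 (3D7) with his tag at 25 nM final met compounds first, then biotinylated RON2 peptide at 25 nM; detection used donor plus acceptor beads, 10 µg/mL apiece, read by AlphaScreen after 30 min at room temperature.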
HCV inh – blocks hepatitis C virus. Huh7.5.1 HCVcc-Cre infection, luciferase reporter, 44 h. Potency, µM (highest dose often 41.8 µM), for the others: at the top dose activity change, negative = inhibition, usual class: inhibitors. actives 3.4% (n = 340,000); note: % is set by controls: 0 for no effect and ±100 for the full control effect
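Cells (1,000/well) were plated 4 h before compound, then infected with HCVcc-Cre virus (~0.5 moi). After 44 h further culture, infection was read as luciferase luminescence following a 15 min substrate incubation at room temperature.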
The depositor's hits bear a star; i = inactive; ? = inconclusive; nt = no result given; [ ] = dose if it differs, or a comment. Unless noted, calls come from the whole dose curve; as a rule, active = well fitted curve in the direction sought with a large enough effect; inconclusive = small, poorly fitted or top-dose-only effect, or another doubt; inactive = no such curve, though single readings can be large; an effect the other way counts as inactive or inconclusive. Potency is the fitted concentration of half-maximal effect.

SMILES	NS1 inh	SARS PLpro yeast	Pf growth 48h	Pf growth 96h	AMA1-RON2 inh	HCV inh
CCOC(=O)c1sc(N2C(=O)C(O)=C(C(=O)c3ccc(C)o3)C2c2ccc(OC)c(OC)c2)nc1C (configuration not stated)	-12.8%	1.3%	-20.3%	14.3%	1.6%	-18.4%
COc1ccc(-c2cc(=O)oc3cc(OC(C)C(=O)NCc4ccccn4)ccc23)cc1 (configuration not stated)	-33.8%	3.98µM*	?	?	18.5%	?
CN1CCc2c(sc(NC(=O)c3ccc(S(=O)(=O)N4CCCCCC4)cc3)c2C(N)=O)C1	-8.6%	0.1%	?	?	-23.5%	?
Cc1ccc(-n2ncc(C(=O)Nc3cc(Cl)cc(Cl)c3)c2C2CCNCC2)cc1C	nt	3.7%	?	-13.8%	-9.2%	12.6µM*
CCN(CC)CCN(C)Cc1nc(C(c2ccccc2)c2ccccc2)no1	19.0%	5.3%	?	9.28µM*	11.7%	-19.6%
CCOc1ccc(NC(=O)c2cc(=O)[nH]c3ccccc23)cc1	6.0%	11.8%	22.5%	-39.1%	1.9%	-16.2%
COc1ccc(-c2cn(CCO)c(-c3ccc(Cl)nc3)n2)cc1	nt	-5.0%	?	?	-1.1%	47.5%
CCCCn1nc(C(=O)NCC2COc3ccccc3O2)c2ccccc2c1=O (configuration not stated)	nt	0.5%	10.4µM*	?	-3.2%	?
CC(OC(=O)COc1ccc(C#N)cc1)C(=O)Nc1ccc(Cl)cn1 (configuration not stated)	nt	-2.9%	-3.8%	16.1%	-4.3%	8.0%
O=C(O)c1ccc(Nc2nc3ccc(Cl)cc3[nH]2)cc1	2.2%	-0.5%	51.6%	33.3%	4.4%	2.82µM*
CCC(c1nnnn1Cc1ccc2c(c1)OCO2)N1CCN(c2ccc(F)cc2)CC1 (configuration not stated)	-66.4%	-2.7%	nt	nt	?	-9.0%
Cc1ccc(C(C(=O)Nc2ccc3c(c2)OCO3)N(C)C(=O)/C=C\c2ccc3c(c2)OCO3)cc1 (configuration not stated)	?	2.1%	13.1µM*	13.4%	-13.5%	?
O=c1sc2ccccc2c(N2CCOCC2)c1[N+](=O)[O-]	-54.4%	-9.1%	-12.8%	27.8%	5.7%	4.6%
Cc1nn(-c2ccc(Cl)cc2)c2[nH]c(=O)c(CNCc3ccc4c(c3)OCO4)cc12	-19.0%	-4.9%	0.37µM*	121.4%	70.6%	?
S=C(NC1CCCC1)N1CCN(c2cccc(Cl)c2)CC1	-2.4%	-1.5%	-4.5%	2.8%	-2.7%	12.6µM*
COc1ccc(OC)c(NC(=O)COc2coc(CN3CCCc4ccccc43)cc2=O)c1	nt	-1.1%	10.4µM*	?	-3.8%	?
CC1CCCN(c2ccc(C(=O)NCc3ccco3)cc2[N+](=O)[O-])C1 (configuration not stated)	-39.7%	-42.4%	4.15µM*	?	-27.4%	?
CC(=O)c1ccc(NC(=O)C2C3CCC(C3)C2C(=O)O)cc1 (configuration not stated)	-3.0%	-6.9%	-4.6%	13.1µM*	-5.8%	9.6%
Cc1cc(Br)c2nc3c(c(C(=O)O)c2c1)CCCCC3	-1.6%	2.1%	-2.7%	8.28µM*	-21.4%	12.9%
CCN1CCN(CCOc2cccc(Oc3ccccc3)c2)CC1	2.7%	-0.2%	-7.8%	32.3%	?	?
CC(O)(c1ccc(F)c(F)c1)c1nc(-c2ccc3ccccc3c2)cs1 (configuration not stated)	nt	nt	nt	nt	14.7%	nt
O=C(CSc1nc2cc(C(F)(F)F)ccc2n1Cc1ccccc1)NC1CCS(=O)(=O)C1 (configuration not stated)	24.8%	19.0%	?	11.7µM*	5.7%[2.32 µM]	0.9%
O=C(NC(=S)N1CCN(c2ccccc2)CC1)c1ccccc1	16.8%	11.8%	10.4µM*	4.65µM*	nt	nt
Cc1cccn2c(CNCCc3ccccn3)c(C(=O)N3CCOCC3)nc12	26.0%	6.9%	?	13.1µM*	119.4%	12.7%
O=C(COc1ncnc2ccccc12)Nc1cc([N+](=O)[O-])ccc1F	-3.6%	1.2%	2.7%	5.22µM*	21.2%	8.1%
SMILES	NS1 inh	SARS PLpro yeast	Pf growth 48h	Pf growth 96h	AMA1-RON2 inh	HCV inh
Cc1ccc(NC(=O)Nc2cccc([N+](=O)[O-])c2)cc1F	-31.7%	-13.5%	11.8%	?	5.1%	11.2µM*
CN(CC(=O)NCC(=O)Nc1ccc(F)cc1)C1CCS(=O)(=O)C1 (configuration not stated)	nt	-0.7%	5.8%	18.1%	-3.9%	-0.3%
COc1ccc(CCNC(=O)C2CCCN(c3nn4c(=O)cc(C)nc4s3)C2)cc1OC (configuration not stated)	-0.1%	-5.2%	?	?	14.7%	7.2%
COc1cc2sc3cc(NCc4ccc5c(c4)OCO5)ccc3c(=O)c2cc1OC	nt	-1.8%	nt	nt	7.3%	?
O=C(Nc1ccc(OC(F)(F)F)cc1)c1[nH]ncc1[N+](=O)[O-]	nt	-7.1%	68.3%	?	124.3%	?
Cc1ccsc1CNC1C2CC3CC(C2)CC1C3 (configuration not stated)	1.2%	0.7%	-5.7%	1.9%	3.0%	0.7%
Cc1ccc(C)c(N2CCN(C(=S)Nc3ccc4nc(N5CCN(C)CC5)cc(C)c4c3)CC2)c1	nt	-3.6%	10.4µM*	27.1%	-5.5%	2.51µM*
COc1ccc(C(=O)NCCc2ccc(Cl)cc2)cc1S(=O)(=O)N1CCCCC1C (configuration not stated)	nt	-9.0%	?	?	-4.6%	8.91µM*
COc1ccc(CCN2CCCC(CN(C)Cc3cc(Cl)c(O)c(OC)c3)C2)cc1 (configuration not stated)	10.0%	-9.2%	2.33µM*	105.7%	1.1%	?
O=C(NCC1CCCO1)C(c1cccs1)N(Cc1ccccc1)C(=O)c1ccc(-c2ccccc2)[nH]1 (configuration not stated)	?	9.4%	?	i	?	11.2%
Cc1cccn2c(=O)c3cc(C(=O)NCc4ccccc4)c(=N)n(CCCN4CCOCC4)c3nc12	nt	nt	nt	nt	9.1%	?
COc1ccc(CN2C(=O)CNC2=S)cc1	5.6%	-1.0%	20.9%[0.00184 µM]	-6.3%	39.1%	10.9%
CNC(=S)N/N=C/c1ccc(OCC(=O)Nc2c(C)cc(C)cc2C)c(OC)c1	2.1%	-5.2%	13.1µM*	?	38.9%	-13.1%
Cc1ccc2c(c1)N(CC(=O)NCCCN1CCCCC1)C(=O)CO2	-1.0%	-1.2%	4.7%	?	1.0%	-3.5%
CCOc1cc(CN2CCN(c3cccc(C(F)(F)F)c3)CC2)ccc1OC	-4.0%	-10.7%	nt	?	-17.1%	-24.5%
CC(C)Oc1ccc(S(=O)(=O)N2CCCCC2)cc1NC(=O)CN1CCCC1c1cccs1 (configuration not stated)	nt	-4.8%	4.15µM*	4.15µM*	0.0%	?
Cc1cc(C)c(C(=O)N2CCCC(N3CCN(c4ccc(F)cc4)CC3)C2)o1 (configuration not stated)	-22.3%	-0.1%	?	7.3%	-16.6%	?
COc1ccc(NC(=O)NCc2ccccc2F)cc1OC	1.3%	-0.9%	6.3%	10.4µM*	7.8%	-7.9%
CCOC(=O)NC(O)C(=O)c1cccs1 (configuration not stated)	0.4%	-8.7%	8.0%	5.22µM*	19.0%	15.5%
COc1cccc(-c2nn(-c3ccc(C)cc3)cc2C(=O)N2CCc3cc(OC)c(OC)cc3C2)c1	nt	-20.2%	9.28µM*	?	-25.3%	?
CO/N=C/C(C#N)=C/c1cc(C(=O)c2ccccc2)cn1C	nt	4.8%	?	2.94µM*	-3.7%	10µM*
Cc1ccc(N=C2NC(=O)/C(=C/c3cccn3C)S2)cc1	1.1%	-1.4%	95.2%	?	?	-16.5%
CC(=O)Nc1ccc(-c2csc(-c3cccnc3)n2)cc1	12.5%	-3.6%	108.5%	5.6%	-4.5%	?
COc1ccc(C(=O)Nc2cc(C(=O)NCCc3ccccc3)ccc2Cl)cc1	-10.1%	-7.4%	-1.9%	nt	-3.7%	8.91µM*

Source: PubChem
